Shown are actives, neighbours in structure and some others; about 21% of the full set was active somewhere.
Pf growth 48h: inhibits P. falciparum growth in the first generation, 48 h. AID 504832. 310,000 tested, 5.9% active. Potency, µM (series often up to 28.7 µM), most hits filed as inhibitors. P. falciparum luciferase growth in erythrocytes, 48 h
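Read-out is firefly luciferase luminescence from an integrated reporter in P. falciparum, so falling signal marks reduced parasite growth. Infected erythrocytes were at 2% hematocrit and 0.1% parasitemia (final) in Albumax-supplemented RPMI 1640.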
Pf growth 96h: inhibits malaria parasite growth, 96 h; P. falciparum luciferase reporter growth, 96 h; Potency, µM (highest dose often 28.7 µM), hits mostly inhibitors; 320,000 tested, 6.9% active
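Luminescence readout: decreased luciferase signal marks inhibited growth of reporter-expressing P. falciparum in infected red cells (2% hematocrit, 0.05% parasitemia final), exposed to compound two generations (96 h, 37 C, 5% CO2).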
Cycloheximide cs: counter-screen hit for Shiga toxin inhibitors, cycloheximide; cell reporter, cycloheximide protein synthesis inhibition counterscreen; max response, %; 300,000 tested, 12% active; AID 2314; in the data active = max response mostly above about 13%, no sharp cut-off; inactive = mostly below about 14%; note: read at 38.3 µM for the half of the compounds with a filed dose
Shiga inhibitor: blocks Shiga toxin action in Vero cells; inhibition, % at 38.7 µM; 290,000 tested, 9.2% active; Vero cells, Shiga toxin protein synthesis inhibition reporter; in the data active = inhibition mostly above about 28%, no sharp cut-off; inactive = mostly below about 43%
Numbers stand for hits; n = inactive; u = inconclusive; x = no result shown. Unless noted, calls come from the whole dose curve; as a rule, active = well fitted inhibition curve with a large enough effect; inconclusive = small, poorly fitted or top-dose-only effect, or another doubt; inactive = no such curve, though single readings can be large or run the other way.

SMILES | Pf growth 48h | Pf growth 96h | Cycloheximide cs | Shiga inhibitor
COc1ccc(-c2cc3nc(CCl)[nH]c(=O)c3s2)cc1 | u | u | n | n
CC(C)CC(NC(=O)C1CCC(C)CC1)C(=O)Nc1ccc2c(c1)OCCO2 (stereo not drawn) | x | n | 44 | 122
N#Cc1c(SCC(=O)N2CCCCC2)nsc1SCC(=O)N1CCCCC1 | 15µM | n | n | n
Fc1ccccc1CSc1nc2ncccc2[nH]1 | n | n | 45 | 63
Cc1sc2ncn(/N=C/c3cn(-c4ccccc4)nc3-c3ccccc3)c(=O)c2c1C | x | x | n | n
CSc1ccc(S(=O)(=O)NCCCOC(C)C)cc1 | n | n | n | n
CCN(CC)S(=O)(=O)c1ccc(Cl)c(C(=O)NC2CCN(Cc3ccccc3)CC2)c1 | u | n | n | n
Nc1c2c(nc3ccn(-c4ccccc4)c(=O)c13)CCCCC2 | u | 17µM | n | n
CC1(C)O[C@H]2CC(=O)OC[C@]23[C@H]2CC[C@@]4(C)[C@H](c5ccoc5)OC(=O)[C@H]5O[C@]54[C@]2(C)[C@@H](O)C[C@@H]13 | n | n | x | x
C=CCn1c(=O)c(C(=O)NCCc2ccc(Cl)cc2)c(O)c2cc(OC)c(OC)cc21 | n | n | n | n
C=CC#CC[N+]1(CC#Cc2ccccc2)CCOCC1 | 5.9µM | 4.1µM | n | n
COc1ccc(NC(=O)Nc2ccncc2)c(OC)c1 | u | n | n | n
O=C1Cc2cc(S(=O)(=O)Nc3ccccc3Cl)cc3c2N1CCC3 | u | n | n | n
Cc1ccc(S(=O)(=O)N(C)c2ccc(C(=O)NCCc3ccccc3)cc2)cc1 | u | 10µM | 32 | 62
COc1cc(/C=N/n2cc(-c3ccccc3)[nH]c2=S)cc(OC)c1O | 12µM | u | 62 | n
O=C(CNc1cccc2ccccc12)N/N=C/C=C/c1ccco1 | n | u | n | n
OC(COCc1cccs1)CN1CCCCCC1 (stereo not drawn) | 13.1µM | n | n | n
COc1ccc(OC)c(NC(=O)COC(=O)c2cc3c(s2)CCC3)c1 | n | n | n | n
O=C(Nc1ccccc1-c1ccccc1)c1ccc(NC(=O)c2ccco2)cc1 | 12µM | x | n | n
CC(Cc1cccnc1)NC(=O)c1ccccc1OC1CCN(S(C)(=O)=O)CC1 (stereo not drawn) | n | u | n | n
COc1ccc(OC)c(Nc2nc(NCCCN(C)C)nc(N)c2[N+](=O)[O-])c1 | 13.1µM | 11.7µM | n | n
Cc1c(Cc2ccccc2)sc(NC(=O)C(C)(C)C)c1C(N)=O | u | n | n | n
COc1ccc(C(=O)Nc2ccc3ccccc3c2)c(OC)c1 | n | u | 30.1 | 85.7
O=C1CCCC/C1=C\Nc1ccc(Cl)cn1 | n | x | 27 | 61
Cc1cccc(C(=O)NCC(=O)N2CCCC2)c1 | n | n | 12 | 49
SMILES | Pf growth 48h | Pf growth 96h | Cycloheximide cs | Shiga inhibitor
Nc1nnc(CC(=O)N/N=C/c2cccc([N+](=O)[O-])c2)s1 | n | n | n | n
Cc1ccc(NC(=O)CSc2nc3ccc(Nc4nc(N5CCOCC5)nc(N5CCOCC5)n4)cc3s2)cc1 | u | u | n | n
COc1ccccc1C/C(N)=N/OC(=O)COc1cccc(C)c1C | n | u | n | n
CCOc1ccc(C2C(C(C)=O)=C(O)C(=O)N2CCc2c[nH]c3ccccc23)cc1 (stereo not drawn) | n | n | n | n
O=C(O)c1cc(N/N=C/C(Cl)=C/c2ccccc2)ccc1Cl | n | n | 68 | 183
CN(CC(=O)Nc1ccccc1Br)C(=O)c1ccc(-c2ccc(Cl)cc2)o1 | u | u | n | n
Oc1ccccc1C1C=C(c2ccc3c(c2)OCO3)NC(c2ccc(F)c(Br)c2)N1 (stereo not drawn) | x | x | 36 | 100
O=C(O)c1cccc(Nc2c([N+](=O)[O-])c(=O)oc3ccccc23)c1 | n | n | 73 | 125
CCc1nnc(NC(=O)c2ccc(S(=O)(=O)N3CCCC(C)C3)cc2)o1 (stereo not drawn) | u | u | n | n
COc1ccc(CCNC(=O)c2cccnc2SC)cc1 | n | n | n | n
O=C(c1ccccc1)c1ccc(C(=O)N2CCN(c3ccccc3Cl)CC2)cc1 | n | n | x | x
COc1ccc(S(=O)(=O)N2CCOC2CNC(=O)C(=O)NCCCN2CCOCC2)cc1 (stereo not drawn) | n | n | n | n
C=CCc1cccc(CNc2c(C)n(C)n(-c3ccccc3)c2=O)c1O | 10µM | n | n | n
COC(=O)c1ccc(C)c(-n2c(=O)n(Cc3ccccc3)c(=O)c3[nH]cnc32)c1 | u | n | n | n
CCOc1ccc(/C=C2\SC(=S)NC2=O)cc1OC | n | 13µM | 14 | 41
CCOc1ccccc1OCCNC1CCCC1 | n | n | n | n
C/C(=N\NC(=O)c1nc2ccccn2c1C)c1ccco1 | n | n | 27 | 62
